Dicer inh: blocks human Dicer maturation of pre-miR-21 | 47,000 tested, 6% active | AID 1347074 | Q9UPY3 | cat-ELCCA pre-miR-21 Dicer processing, chemiluminescence; active compounds read high | z-score at 25 µM; in the data active = z-score above about 3, passing the limit was not always enough;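 note: plate controls were vehicle for no effect and no enzyme for full effect; higher signal means more uncleaved substrate so more Dicer inhibition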
Starred values were filed as active, the others as inactive. This excerpt belongs to a sample that is enriched for hits.

SMILES	Dicer inh
COc1cc2c(C(=O)O)c(C)n(-c3ccccc3)c2cc1Br	3.1*
NC(=O)c1c(NC(=O)c2ccccc2C(=O)O)sc2c1CCCC2	0.5
Cc1cc(NC(=O)c2sc3ccccc3c2Cl)cc(-c2nc3ncccc3o2)c1O	1.7
Cc1cc(NCCCCO)n2c(nc3ccccc32)c1C#N	0.91
Cc1ccc(Cn2ncc(Br)c2/C=N/NC(=S)NC(C)(C)C)cc1	-0.09
Cc1cc(C)c2c(c1)NC(=O)C2(O)CC(=O)c1cccs1 (stereo unspecified)	3.4*
O=C(O)c1ccc(N2C(=O)CC(N3CCN(C/C=C/c4ccccc4)CC3)C2=O)cc1 (stereo unspecified)	-0.43
C=CCOc1cccc(C2c3c(oc4ccc(C)cc4c3=O)C(=O)N2CCOC)c1 (stereo unspecified)	-0.43
C=CCSc1nnc2c(n1)OC(/C=C/c1cccs1)N(C(C)=O)c1ccccc1-2 (stereo unspecified)	-1.6
COC1=C(OC)C2(C=CC1=O)CC(C)(C)N=C2SC (stereo unspecified)	1.1
CCCc1nnc(NC(=O)C(CC)Sc2nnc3c4ccccc4n(C)c3n2)s1 (stereo unspecified)	3.1*
COC(=O)CSCC(=O)Nc1ncc2c(n1)CC(C)(C)CC2=O	-0.23
COC(=O)c1ccc(Cl)cc1N(CCCC#N)S(=O)(=O)c1ccc(OC)c(OC)c1	0.8
CC1=C(C(=O)OC2CCCCC2)C(c2ccc(C)o2)C2=C(CC(c3ccccc3)CC2=O)N1 (stereo unspecified)	-0.28
Cn1c(Oc2cccc(Cl)c2)nc2c1c(=O)n(Cc1ccc(Cl)cc1Cl)c(=O)n2C	-0.24
O=c1/c(=C\c2ccccc2)sc2nc(-c3ccccc3)nn12	1.1
CCOc1ccc(/C(O)=C2\C(=O)C(=O)N(c3nnc(C)s3)C2c2ccc(Cl)cc2)cc1 (stereo unspecified)	-0.05
CN(C)c1ccc(C2N[C@@H](C(=O)O)C(C)(C)S2)cc1 (stereo partly specified)	0.59
N#CCC(=O)NNC(=S)Nc1ccccc1	-1.2
CCCCCCSC1=C(C#N)C(=O)NC(CO)S1 (stereo unspecified)	-2.3
O=S(=O)(c1ccccc1)c1ccc(S(=O)(=O)N2CCCC2)s1	-0.58
C=CCOC(=O)c1sc(N2C(=O)c3oc4ccccc4c(=O)c3C2c2ccccc2F)nc1C (stereo unspecified)	0.36
Cc1cc(C)n2ncc(-c3ccc(Cl)cc3)c2n1	3.9*
CC1(C)NC(=O)N(CC(O)COc2ccccc2Cl)C1=O (stereo unspecified)	0.98
O=S(=O)(CCO)c1ccc(C(F)(F)F)cn1	-1.2
SMILES	Dicer inh
O=C(CC1SC(=Nc2ccc(O)cc2)NC1=O)Nc1ccc(Br)cc1 (stereo unspecified)	3.8*
FC(F)(F)c1ccc(NCn2nnc3cc(Cl)ccc32)cc1	6.5
Fc1ccc(COc2ncnc3cc(Cl)ccc23)cc1	-0.18
CCOC(=O)c1cnc2ccc(OCC)cc2c1Cl	0.45
Cc1ccc(NC(=O)CC(CC(=O)O)c2ccccc2)nc1 (stereo unspecified)	3.7*
O=C(NCc1ccc(S(=O)(=O)Nc2ccc3c(c2)OCCO3)s1)c1ccccc1	3.2*
O=[N+]([O-])c1cccc(-c2cc(-c3cccs3)cc(-c3ccccc3)n2)c1	-1.3
COc1ccc(CN2CCN(Cc3cc(OC)ccc3O)CC2)cc1	2.6
Cc1[nH]c2ccccc2c1C(=O)CSc1nnc(-c2ccco2)n1C	2.9
Cc1c(C)c(C)c(CSC(N)=Nc2ccc(F)cc2)c(C)c1C	3.3*
CCOc1ccc(/C(O)=C2/C(=O)C(=O)N(CCCN(C)C)C23C(=O)N(CC)c2ccccc23)cc1 (stereo unspecified)	-0.29
Cc1cc(NC(=O)c2cccs2)c([N+](=O)[O-])cc1C	-0.87
CCCN1CNc2c(c(=O)n(C)c(=O)n2C)C1	0.77
CC1(C)CC(=O)c2cnc(NC(=O)CSc3nc4ccccc4s3)nc2C1	1.4
CCOc1ccc2nc(Nc3nc(O)cc(=O)[nH]3)nc(C)c2c1	2.8
Nc1c2c(nc3cccc(F)c13)OCCC2	0.51
COc1cc(C(F)(F)F)nc2ccc(C#CCO)cc12	-1.6
Nc1ccc(Oc2ccc3nc(-c4ccc(N)cc4)[nH]c3c2)cc1	0.25
O=C(O)c1ccc2ccccc2c1-c1c(C(=O)O)ccc2ccccc12	1.1
COc1cccc(-c2nn3c(-c4ccccc4)nnc3s2)c1	-0.19
Cn1c(=O)c2c(nc(Cl)n2Cc2cccc(Cl)c2)n(C)c1=O	0
O=C1CCCC2=C1C(c1cccc(O)c1)n1ncnc1N2 (stereo unspecified)	0.53
Clc1cccc(CN2CCN(Cc3ccco3)CC2)c1	-0.29
CCOC(=O)c1c(NC(=O)c2ccco2)sc2c1CCC(CC)C2 (stereo unspecified)	-3.1
CCOc1ccc(-n2nc3ccc(N)cc3n2)cc1	-3.8
SMILES	Dicer inh
O=c1oc2ccc(NS(=O)(=O)c3ccc(Cl)cc3)cc2s1	9.8*
COCCCn1c(-c2csc(C)n2)n[nH]c1=S	-0.52
COc1cccc(CNc2ncc(-c3ccc(Br)cc3)n2C)c1	1.1
CC(C)(C)NCC(O)COc1ccccc1 (stereo unspecified)	0.04
CCN(CCS(=O)(=O)c1ccc(Cl)cc1)C(=O)Nc1ccccc1	3.3*
Nc1nnc(-c2ccc(Cl)cc2)s1	8.7*
Cn1c(=O)c2c(nc(Br)n2Cc2ccc(Cl)cc2)n(C)c1=O	4.2*

Compound activity: PubChem, Center for Chemical Genomics, University of Michigan
